# The list is not random: actives were taken first. Their share in the collection is about 0.45%.
# RGS12 GoLoco inh-1 = inhibitors of human Gai1-RGS12 GoLoco interaction (red fluorophore); Gai1:RGS12 GoLoco peptide FP, rhodamine, 10 min; 230,000 compounds, 0.44% hits; Potency, µM (series often up to 61.6 µM), inactives show at the top dose activity, negative = inhibition, actives largely listed as inhibitors; active means well fitted inhibition curve with a large enough effect, not every such curve was filed as active; inactive means no such curve, though single readings can be large or run the other way; further: potency means the concentration at half of the fitted maximal effect; on the % scale 0 is the no-effect control and ±100 the full control effect; nearly all actives have a fitted effect of over 30% in size
# TRb SRC2 PPI = inhibitors of human thyroid hormone receptor beta-SRC2 interaction | Potency, µM (highest dose often 106 µM), without a hit: at the highest dose activity change, negative = inhibition, usual class: inhibitors | AID 1469 | 280,000 compounds, 0.065% hits | P10828 | TRbeta-SRC2 peptide binding, fluorescence polarization; receptor liganded with 1 µM T3;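 further: potency means the concentration at half of the fitted maximal effect; plate controls were bound peptide for no effect and peptide without receptor for full effect; nearly all actives have a fitted effect of over 50% in size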
#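 TRb LBD 0.6 uM + Texas Red SRC2 peptide 20 nM, 1 uM T3, Tris buffer w/ 5% DMSO; compound pinned, 5 h RT; FP read ex 555/em 632; normalized to unbound and bound controls.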
# ERG Ets-DNA blk = ERG Ets/DNA interaction inhibition; AID 624246; P11308; Potency, µM (doses to about 76.9 µM), for the others: top-dose FP activity, negative = inhibition, usual class: inhibitors; fluorescence polarization, His-ERG Ets domain / labelled DNA; 370,000 compounds, 0.028% hits; active means well fitted inhibition curve with a large enough effect in the polarisation, with a control signal flat; inconclusive means small, poorly fitted or top-dose-only effect, or effect the other way, or a change in a side signal; inactive means no such curve, though single readings can be large or run the other way; the % refers to the polarisation;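 further: polarization taken with two DNA probes labelled with fluorescein and Texas red; potency means the concentration at half of the fitted maximal effect; % of control where 0% means no effect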
# Target sequence (P11308 whole entry, looked up, the tested form may be a part): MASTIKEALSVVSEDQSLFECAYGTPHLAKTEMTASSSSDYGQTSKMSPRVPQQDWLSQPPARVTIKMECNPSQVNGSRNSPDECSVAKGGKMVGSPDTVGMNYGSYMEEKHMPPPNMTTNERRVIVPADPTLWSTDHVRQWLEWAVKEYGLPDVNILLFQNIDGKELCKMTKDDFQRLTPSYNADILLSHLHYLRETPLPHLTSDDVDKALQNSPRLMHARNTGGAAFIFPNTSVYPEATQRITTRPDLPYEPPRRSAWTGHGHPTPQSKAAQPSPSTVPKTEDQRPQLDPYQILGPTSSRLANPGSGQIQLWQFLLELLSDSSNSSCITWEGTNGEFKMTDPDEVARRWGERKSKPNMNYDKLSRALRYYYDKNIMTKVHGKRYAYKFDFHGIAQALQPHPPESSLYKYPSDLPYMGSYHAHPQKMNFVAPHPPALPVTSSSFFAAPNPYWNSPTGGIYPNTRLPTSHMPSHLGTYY
#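 His-tagged ERG Ets domain (1 uM in the protein solution; 300mM KCl, 50mM Tris-HCl, 1mM EDTA, 1mM DTT, pH 7.5) received compound, then a probe mix of 5 nM fluorescein-DNA and 100nM Texas-615-DNA. Fluorescence polarization was read for both dyes.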
# CBFb-RUNX1 inh = CBF-beta/RUNX1 interaction disruption; 230,000 tested, under 10 active; Q01196+Q13951; AlphaScreen CBFb-His/RUNX1-biotin binding, biochemical; Potency, µM (titrated, usually from 59.8 µM), for inactives: at the highest dose activity, negative = inhibition, actives largely listed as inhibitors; AID 1477; further: % of control where 0% means no effect
#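 Read-out: AlphaScreen. Format: His-CBF-beta with biotinylated RUNX1 (30 nM each) preincubated 20 min, compound 15 min, Ni-chelate plus streptavidin beads 90 min; room temperature throughout.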
# TR SRC2 fluor cs = Texas Red fluorescence interference in TRb-SRC2 counter-screen. TRb/SRC2 Texas Red total fluorescence interference. Potency, µM (doses to about 106 µM), inactives show at the top dose fluorescence change, negative = quenching. 280,000 compounds, 0.29% hits; active means well fitted curve in either direction with a large enough effect; inconclusive means small, poorly fitted or top-dose-only effect; further: potency means the concentration at half of the fitted maximal effect; on the % scale 0 is the no-effect control and ±100 the full control effect
#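 Flags fluorescent or light-absorbing compounds by total fluorescence, S + 2P, at 555 nm excitation and 632 nm emission. Mixture: 20 nM Texas Red SRC2 peptide, 0.6 uM human TRb LBD, 1 uM T3, 5% DMSO; compound exposure 5 h at ambient temperature.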
# a7 integrin act = integrin-mediated muscular dystrophy alleviation activation | AID 624291 | 350,000 compounds, 0.064% hits | Potency, µM (highest dose often 38.3 µM), inactives show at the highest dose activation, usual class: activators | alpha7betagal myoblasts, beta-gal FDG fluorescence, 48 h;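 further: potency means the concentration at half of the fitted maximal effect; 100% = response of the positive control SU9516; nearly all actives have a fitted effect of over 60% in size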
#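 alpha7betagal+/- myoblasts (passage 13, 250/well) treated 48 h at 37C with compounds at 1:260 dilution of DMSO stock. Lysed, then beta-galactosidase activity read as FDG fluorescence (ex 480/em 540) after 30 min, with pre-read for autofluorescence.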
# RGS12 GoLoco inh-2 = RGS12 (human) GoLoco motif inhibition, red FP; shares compounds with RGS12 GoLoco inh-1; Gai1/rhodamine-RGS12 GoLoco peptide fluorescence polarization; Potency, µM (series often up to 57.1 µM), without a hit: at the highest dose activity, negative = inhibition, most hits filed as inhibitors; 110 compounds, 50% hits; AID 2390
# Numbers without * were called inactive; ? = inconclusive; · = no result shown; ! = repeats disagree; [ ] = remark or other dose. Unless noted, the call rests on the fitted dose curve; in most records, active means well fitted curve in the direction sought with a large enough effect; inconclusive means small, poorly fitted or top-dose-only effect, or another doubt; inactive means no such curve, though single readings can be large; an effect the other way counts as inactive or inconclusive.
SMILES,RGS12 GoLoco inh-1,TRb SRC2 PPI,ERG Ets-DNA blk,CBFb-RUNX1 inh,TR SRC2 fluor cs,a7 integrin act,RGS12 GoLoco inh-2
COP(=O)(OC)OC(Br)C(Cl)(Cl)Br (stereo unspecified),·,-4%[201 µM],·,·,-10%[201 µM],·,·
CCCSP(=O)(OCC)Oc1ccc(Br)cc1Cl (stereo unspecified),·,7%[201 µM],·,·,4%[201 µM],·,·
CCOP(=O)(OCC)C1(O)C(=O)Nc2ccccc21 (stereo unspecified),4%,1%,3%,6%,-1%,-32%,·
C/C=C1/C[N@@+]2(C)CC[C@]34C(=C(C=O)[C@H]1C[C@H]32)Nc1ccccc14,6.3µM*,-4%,·,6%,-2%,·,·
Oc1ccc2c3c1OC1C(O)CC[C@]4(O)C(C2)N(CC2CCC2)CC[C@]314 (stereo partly specified),28µM*,3%,·,-16%,2%,·,1%
COc1cccc(-n2c(/C=C/c3cccc(C)c3)nc3ccccc3c2=O)c1,·,1%,28µM*,·,?,·,·
CCCC[N+]12CCC(CC1)C(C(=O)c1cccs1)C2 (stereo unspecified),6.3µM*,0%,-5%,-1%,1%,6%,16µM*
CCC(CO)(C(=O)OC1C[N+]2(C)CCC1CC2)c1ccccc1 (stereo unspecified),16µM*,-3%,3%,7%,-6%,12%,16µM*
Brc1ccc(Oc2ccccc2)cc1,·,-3%[201 µM],·,·,0%[201 µM],·,·
C#CCC1=C(C)[C@H](OC(=O)[C@H]2[C@H](C=C(C)C)C2(C)C)CC1=O,·,3%[201 µM],·,·,-2%[201 µM],·,·
CC[C@@]1(O)CC(O)c2c(cc3c(c2O)C(=O)c2c(O)ccc(O)c2C3=O)C1C(=O)OC (stereo partly specified),2.8µM*,-10%,·,-22%,?,·,5µM*
COc1ccc2c(c1OC)C(=O)OC2C1c2cc3c(cc2CCN1C)OCO3 (stereo unspecified),20µM*!,-1%,6%,8%,-1%,6%,1%
